Experimental data from PubChem BioAssay AID1159580 (chemical genetic matrix, 2015).
Hit rate of the full screen: of about 5,500 compounds, about 2,000 (36%) were called active. Not shown: some 18% with an inconclusive outcome. No stated cut-off is given here; in the data, active means normalized growth mostly below about 0.91 (no sharp cut-off); inconclusive means no clear call, values can overlap the other calls; inactive means mostly above about 0.92. The list shows a part of the results.

Assay: chemical genetic growth profiling, strain panel (AID 1159580);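 further: tested at 20 µM; growth read once vehicle control cultures reached saturation at 30 °C; 1 = growth at the plate median or of vehicle wells; lower values mean less growth of the strain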
Settings: S. cerevisiae deletion strains, growth OD

Measured: normalized growth

Oc1ccc2c3c1O[C@H]1c4[nH]c5c(c4C[C@@]4(O)[C@@H](C2)N(CC2CC2)CC[C@]314)C[C@@]1(O)[C@H]2Cc3ccc(O)c4c3[C@@]1(CCN2CC1CC1)[C@H]5O4
inactive: locus YAL013W, strain DEP1, hits give low values 0.969 | locus YAL040C, strain CLN3, hits give low values 1 | locus YCL061C, strain MRC1 (second series), hits give low values 0.962 | locus YDR363W, strain ESC2, hits give low values 1.02 | locus YER002W, strain NOP16, hits give low values 0.996 | locus YGR078C, strain PAC10, hits give low values 0.986 | locus YMR263W, strain SAP30, hits give low values 0.982 | locus YMR307W, strain GAS1, hits give low values 1.03 | locus YNL175C, strain NOP13, hits give low values 1 | locus YNL197C, strain WHI3, hits give low values 0.978 | locus YNL224C, strain SQS1, hits give low values 1 | locus YNL322C, strain KRE1, hits give low values 0.958 | locus YOR083W, strain WHI5 (second series), hits give low values 1.01 | locus YPL241C, strain CIN2, hits give low values 0.968
